Test results: paper PMC4336329 (PLoS ONE, 2015)
The whole screen tested about 310,000 compounds, of which about 14,000 (4.5%) showed an effect of 50% or more. Effects have a minus sign here. The sample holds strong results, similar compounds and a random draw of the others, so the mix is not that of the screen.

The molecules below were run against human ether-à-go-go-related gene (hERG) potassium channel (human, UniProt Q12809) (assay: primary screen, population patch clamp on CHO cells stably expressing hERG; higher = less effect of the substance).
Sequence of human ether-à-go-go-related gene (hERG) potassium channel (Q12809 whole entry, looked up): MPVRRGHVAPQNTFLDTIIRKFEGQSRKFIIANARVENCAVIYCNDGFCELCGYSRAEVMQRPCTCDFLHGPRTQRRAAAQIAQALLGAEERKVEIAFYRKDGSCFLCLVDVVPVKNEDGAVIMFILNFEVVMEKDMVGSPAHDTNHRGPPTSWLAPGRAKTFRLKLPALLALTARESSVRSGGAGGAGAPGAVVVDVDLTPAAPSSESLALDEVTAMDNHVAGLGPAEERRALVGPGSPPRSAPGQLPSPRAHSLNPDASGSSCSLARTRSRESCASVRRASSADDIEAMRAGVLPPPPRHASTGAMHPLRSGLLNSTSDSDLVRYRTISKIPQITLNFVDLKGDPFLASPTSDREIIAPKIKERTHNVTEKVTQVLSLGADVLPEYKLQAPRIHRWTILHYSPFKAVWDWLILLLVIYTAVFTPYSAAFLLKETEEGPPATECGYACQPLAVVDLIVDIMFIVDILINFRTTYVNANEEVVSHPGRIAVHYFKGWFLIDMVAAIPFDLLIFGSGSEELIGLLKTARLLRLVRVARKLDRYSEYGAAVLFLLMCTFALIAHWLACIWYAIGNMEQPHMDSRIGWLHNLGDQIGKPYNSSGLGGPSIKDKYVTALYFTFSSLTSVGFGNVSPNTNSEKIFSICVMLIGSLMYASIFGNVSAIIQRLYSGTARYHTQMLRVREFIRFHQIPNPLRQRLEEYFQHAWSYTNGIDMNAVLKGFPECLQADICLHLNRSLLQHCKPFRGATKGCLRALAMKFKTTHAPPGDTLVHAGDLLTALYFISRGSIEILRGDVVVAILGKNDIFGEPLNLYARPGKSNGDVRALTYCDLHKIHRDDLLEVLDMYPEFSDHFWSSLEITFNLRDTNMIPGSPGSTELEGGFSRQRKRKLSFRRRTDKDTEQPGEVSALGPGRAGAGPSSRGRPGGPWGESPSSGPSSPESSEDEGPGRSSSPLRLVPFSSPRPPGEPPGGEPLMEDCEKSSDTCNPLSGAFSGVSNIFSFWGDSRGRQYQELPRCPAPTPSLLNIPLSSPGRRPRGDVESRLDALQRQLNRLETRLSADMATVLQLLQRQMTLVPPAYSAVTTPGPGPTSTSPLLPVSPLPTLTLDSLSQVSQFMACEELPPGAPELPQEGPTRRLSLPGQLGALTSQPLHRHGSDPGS
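Also: peak tail current of the secondary pulse compared with the same well before compound.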

Structure (SMILES)	hERG current change (%, negative = inhibition) at 10uM [%]
O=C(C[n+]1cc(-c2ccccc2)n2c1CCCCC2)c1ccc(Br)cc1.[Br-]	-52.7
CCN(CC(=O)Nc1ccc(NC(C)=O)cc1)C(=O)CCCSc1nc2ccccc2[nH]1	-0.716
COc1ccc(CNc2nc3ccccc3n2CCN2CCOCC2)cc1	-64.6
Cc1occc1C(=O)N1CCCC(N2CCN(c3cccc(C(F)(F)F)c3)CC2)C1 (stereo not drawn)	-38.9
COc1ccccc1N1CCN(Cc2cccc(OC)c2OC)CC1	-12.5
S=c1[nH]nc(COc2ccccc2)n1/N=C/C=C/c1ccco1	3.42
OC(CN1CCC(Cc2ccccc2)CC1)C(F)(F)F (stereo not drawn)	5.97
CC1SC(c2ccccc2)N(CC(O)c2ccc([N+](=O)[O-])cc2)C1=O (stereo not drawn)	-80.6
Cc1cc(=O)n2c3ccccc3n(CC(O)CN3CCOCC3)c2c1C#N (stereo not drawn)	17.9
COc1ccc(CCC(=O)N2CCN(C3CCCCC3)CC2)cc1	-69.1
CCOC(=O)c1ccc(NC(=S)N2CCSC2c2ccc(Br)cc2)cc1 (stereo not drawn)	5.4
COc1ccc(CCNC(=O)C/C(C)=N/NC(=O)C2CCCCC2)cc1OC	8.79
CC(=O)N1CC(C)Sc2ccc(S(=O)(=O)NCCc3cccc(C)c3)cc21 (stereo not drawn)	0.141
CCCN(CCC)CC(O)CN(c1ccccc1)S(=O)(=O)c1ccc(C)cc1 (stereo not drawn)	-80.3
CCOc1cc(/C=N/NC(=O)CN2CCCCC2)ccc1OCc1ccc(Cl)cc1	7.37
COC(=O)c1[nH]c2ccc(Cl)cc2c1NC(=O)CN1CCC(C(N)=O)CC1	-2.26
O=C(OCc1csc(-c2ccccc2)n1)c1ccccc1O	29.6
COc1ccccc1CN1C[C@@H]2C[C@@H](c3ccc(C)cc3)N3CCC[C@@]23C1=O	-43.6
COc1ccc(-c2cn(Cc3ccc(C(N)=O)cc3)c(-c3ccncc3)n2)cc1	-60.1
CCOCCCNC(=S)N1CCCN(c2nc3cc(C)ccc3cc2C#N)CC1	-30.9
CN1C2CCC1CC(NC(=O)c1ccc([N+](=O)[O-])cc1)C2 (stereo not drawn)	3.81

Structure (SMILES)	hERG current change (%, negative = inhibition) at 10uM [%]
CCS(=O)(=O)Nc1cccc(C2=NN(S(=O)(=O)c3ccc(C)cc3)C(c3ccco3)C2)c1 (stereo not drawn)	12.9
COCCCN(C(=O)CCOc1ccc(C(C)(C)C)cc1)c1c(N)n(Cc2ccccc2)c(=O)[nH]c1=O	-62.2
COc1cccc(CN(C)CC(=O)NCc2ccc(C)cc2)c1.O=C(O)C(=O)O	-49.3
CC(N=Cc1cc([N+](=O)[O-])ccc1O)c1ccccc1 (stereo not drawn)	11.7
FC(F)(F)c1ccc2c(c1)n(Cc1ccccc1)c1[n+]2CCCCC1.[Cl-]	-24
CN(C(=O)/C=C/c1ccccc1)C1CCCCC1	1.32
O=C(CN1CCN(CC(=O)Nc2ccccc2F)CC1)Nc1ccc2c(c1)OCCO2	-71.2
Cc1cc(CNC(=O)CCc2nnc(CCCCc3ccccc3)o2)nn1C	38.1
Cc1cc(C)c(C(=O)CSc2nnc(C)s2)c(C)c1	18.2
CC(=O)N1CCCN(Cc2cn(-c3ccc(C)cc3)nc2-c2cccc(C)c2)CC1	-43
Cn1c(Nc2ccc(F)cc2)nc2ccccc21	-51.7
CN(C)c1ccc(C=Nc2cnn(C)c2C(N)=O)cc1	0.759
CCN(c1ccc(OC)cc1)S(=O)(=O)c1csc(C(N)=O)c1	6.68
COc1cccc2cc(C(=O)n3ccc(C)n3)c(=O)oc12	8.24
CCN1C(=O)C2C(C1=O)N1C(c3cccs3)C3C(=O)N(CC)C(=O)C3N1C2c1cccs1 (stereo not drawn)	15.7
Cc1cc(C)n2nc(SC(C)C(=O)N3CCC4(CC3)OCCO4)nc2n1 (stereo not drawn)	-0.197
O=C1/C(=C\c2ccsc2)NC(=S)N1c1ccccc1	15.4
O=S(=O)(c1ccc(F)cc1)N1CCN(c2ccccc2)CC1	-6.53
CN(Cc1ccco1)S(=O)(=O)c1ccc(CN2C(=O)c3cccnc3C2=O)s1	-63.4
CC(C)/C=C/CN1CCN(CCCc2ccccc2)C(CCO)C1 (stereo not drawn)	-73.4
CC(C)c1cccc(C(C)C)c1OCCCCN1CCCC1	-22.7

Structure (SMILES)	hERG current change (%, negative = inhibition) at 10uM [%]
COc1ccc(C(=O)CSc2nnc(-c3cccnc3)n2Cc2ccco2)cc1	-42.9
O=C(COc1ccc(Br)cc1)N1CCN(Cc2ccc3c(c2)OCO3)CC1	-53.9
CCOc1ccc(NCc2nc3ccccc3n2CCOc2ccccc2)cc1	-11.6
COc1ccc(CN2CCSCC2)cc1C	7.71
CC(=O)Nc1ccc(NC(=O)COC(=O)Cc2c[nH]c3ccccc23)cc1	10.2
Cl.O=[N+]([O-])c1cc(CN(CCO)CCO)ccc1O	-2.79
Cc1ccccc1NS(=O)(=O)c1ccc(C(=O)NCC(c2ccco2)N2CCCCC2)cc1 (stereo not drawn)	5.89
CCc1nc2ccc(C(=O)NCCc3ccc(OC)c(OC)c3)cc2nc1CC	-0.0865
CCOc1ccc(CN2CCN(C(=O)Cc3ccccc3)CC2)cc1.O=C(O)C(=O)O	-44.1
O=C(NCc1ccccn1)c1cccc(S(=O)(=O)Nc2ccccc2Cl)c1	-2.4
O=C(O)C1=C[C@H](c2ccc(C(F)(F)F)cc2)C[C@H](OCc2ccc(CO)cc2)O1	21.5
CC(CN(C)Cc1nc(Cc2cccc(C(F)(F)F)c2)no1)CN1CCCC1 (stereo not drawn)	-63.2
O=C(CN1N=C(c2ccccc2)CCC1=O)NCCCN1CCc2ccccc2C1	-49.6
CCCCn1c(-c2cccc(C)c2)nc2cc3[nH]c(=O)c(C(C)C)nc3cc21	0.235
COc1cccc(/C=C/C(=O)OCC(=O)NCC2CCCCC2)c1OC	8.32
CCC(Sc1nc2n[nH]c(C)c2c(=N)n1-c1cc(Cl)ccc1C)C(=O)N1CCOCC1 (stereo not drawn)	-0.58
CCOC(=O)c1csc(NC(=O)c2ccc(S(=O)(=O)N(C)C)cc2)n1	-20.9
CC(=O)n1nc2nc(C)cc(C)c2c1N	13.9
CCCCN(C)C(=S)Nc1ccc2nc3n(c(=O)c2c1)CCCCC3	-81.2
O=C(COc1ccc(F)cc1Cl)Nc1ccc(N2CCOCC2)cc1N1CCOCC1	-10.2
Cc1nn(Cc2ccc(Cl)cc2Cl)c(C)c1NC(=O)C1C2CCC(O2)C1C(=O)O (stereo not drawn)	-9.88

Structure (SMILES)	hERG current change (%, negative = inhibition) at 10uM [%]
COc1cc(CNCCCN2CCOCC2)ccc1OCC(=O)NC(C)(C)C.Cl	21
COc1ccc(CCN2C(=O)C(Oc3ccccc3C)C2c2ccc3c(c2)OCO3)cc1 (stereo not drawn)	-42.3
CCOC(=O)C1CCCN(S(=O)(=O)c2ccc3c4c(cccc24)C(=O)N3CC)C1 (stereo not drawn)	-63.5
CC(C)N1CCN(CC2COc3ccccc3O2)CC1.Cl (stereo not drawn)	-19.4
O=C(COc1ccc(Br)cc1Cl)N1CCN(c2ncccn2)CC1	-49.7
COc1ccc(CN(CCO)CCO)cc1[N+](=O)[O-].Cl	3.54
CC(C)NCCCCOc1ccccc1-c1ccccc1.O=C(O)C(=O)O	-32.9
O=C(O)C(F)(F)F.c1cn2c(NC3CCCCC3)c(-c3ccc(SC4CCCCC4)cc3)nc2cn1	9.49
CC(=O)N1CCN(CC(=O)Nc2ccccc2Sc2ccc(Cl)cc2)CC1	-78
CCn1c(=O)cc(SCC(=O)Nc2ccc(OC)c(OC)c2)c2ccccc21	-4.7
Cc1sc2ncnc(N3CCC(C(=O)NNC(=O)COc4cccc(C(F)(F)F)c4)CC3)c2c1C	-40
Cc1nc2cc(C(=O)N3CCc4ccccc43)ccc2n1-c1ccc(F)c(F)c1	-69.7
Fc1ccccc1NC(=S)Nc1cccc2cnccc12	46.8
Cc1sc2ncnc(N3CCC(C(=O)NNC(=O)c4ccc(F)cc4)CC3)c2c1C	-21.9
Cc1ccc(OCCCn2ccnc2)c([N+](=O)[O-])c1	-34.4
CC(=O)N1N=C(c2cccc([N+](=O)[O-])c2)OC1c1ccc(Cl)cc1Cl (stereo not drawn)	8.14
O=C(CC1C(=O)NCCN1C(=O)c1ccc([N+](=O)[O-])cc1)Nc1cccc(Cl)c1 (stereo not drawn)	-40.4
Cc1nnc(N/N=C/C2CC=CCC2)[nH]c1=O (stereo not drawn)	7.06
OC(CCc1ccncc1)COc1ccccc1 (stereo not drawn)	3.52
COc1ccc(N2CCN(CC(=O)Nc3ccc(SC(F)F)cc3)CC2)cc1	-76.6
Cc1cc([N+](=O)[O-])cc(C)c1OCC(=O)N/N=C/c1ccc(OC(=O)c2ccccc2Br)cc1	4.23
